DT40 TDP1 no CPT = qHTS for Inhibitors of human tyrosyl-DNA phosphodiesterase 1 (TDP1): qHTS in cells in absence of CPT. DT40 Tdp1-/- hTDP1 cells, no CPT, ATP luminescence, 48 h. AID 686978, 2013. 15% of 420,000 active. Potency, µM (series often up to 46.2 µM), usual class: inhibitors; also: nearly all actives have a fitted effect of over 55% in size
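Growth kinetics read by CellTiter-Glo luminescence after ≥48 hr at 37 °C. Cells: DT40 Tdp1-/- stably carrying human TDP1, 400 per well, compound exposure in the absence of CPT (DMSO vehicle).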
HT1080NT lethal = kills 2HG-producing HT-1080-NT fibrosarcoma cells; HT-1080-NT fibrosarcoma viability, CellTiter-Glo ATP luminescence, 48 h; Potency, µM (highest dose often 46.1 µM), usual class: cytotoxic; 1.6% of 360,000 active; AID 686970;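 also: NT is the 2HG producing partner of a matched IDH1 knockdown line; nearly all actives have a fitted effect of over 55% in size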
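HT-1080-NT; 750 cells/well; 5% FBS RPMI; 48 h compound, 37 degrees C; CellTiter-Glo luminescence; curve fitting and curve-class assignment.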
TDP1 cell CPT = growth inhibition of DT40 Tdp1-/-;hTDP1 cells with camptothecin (screen for TDP1 inhibitors); AID 686979; Potency, µM (top dose mostly 46.2 µM), actives largely listed as inhibitors; chicken DT40 Tdp1-/-;hTDP1 cells + 20 nM CPT, ATP luminescence, 48 h; 12% of 420,000 active; also: nearly all actives have a fitted effect of over 55% in size
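Cell growth measured by CellTiter-Glo luminescence after a minimum 48 h, 37 C compound exposure with 20 nM CPT in Tdp1-knockout DT40 cells stably expressing hTDP1, seeded 400/well; qHTS titration format.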
IL1B secr inh = inflammasome signaling inhibition, IL-1 beta readout; 4.7% of 360,000 active; THP-1 LPS/ATP IL-1B secretion, AlphaLISA, 16 h; stronger effect = lower value; AID 743279; activity change, % at 57.5 µM; in the data active = activity change below about -50%; inconclusive = mostly about -30% to -49%
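THP-1 cells pretreated 1 hr with compounds (up to 57.5 uM final), then stimulated with LPS (250 ng/mL final) plus ATP (1.25 mM final); secreted IL-1B measured by AlphaLISA after 16 hr, decreased signal indicating inhibition.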
HT1080 IDH1KD tx = toxicity to HT-1080 IDH1 knockdown cells (counter line); Potency, µM (doses to about 46.1 µM), actives largely listed as cytotoxic; HT-1080 IDH1 knockdown viability, ATP luminescence, 48 h; 2% of 360,000 active
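Cytotoxicity counter-line: IDH1KD HT-1080, 48 h, CellTiter-Glo. Curves classed by r2, magnitude and activity.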
uPA surface inh = cell surface uPA generation inhibition | cell surface uPA generation assay, qHTS | Potency, µM (top dose mostly 38.3 µM), most hits filed as inhibitors | 0.31% of 330,000 active | AID 540303; active = well fitted inhibition curve with a large enough effect; inconclusive = small, poorly fitted or top-dose-only effect; inactive = no such curve, though single readings can be large or run the other way; tested in mouse RAW 264.7 cells; also: nearly all actives have a fitted effect of over 55% in size
Numbers stand for hits; 0 = inactive; ? = inconclusive; - = not tested or not shown; ! = not active in a repeat. A selection: hits, their analogues and other compounds. The true share with any hit is near 19%. Unless noted, calls follow the shape of the dose curve; as a rule, active = well fitted curve in the direction sought with a large enough effect; inconclusive = small, poorly fitted or top-dose-only effect, or another doubt; inactive = no such curve, though single readings can be large; an effect the other way counts as inactive or inconclusive.

SMILES	DT40 TDP1 no CPT	HT1080NT lethal	TDP1 cell CPT	IL1B secr inh	HT1080 IDH1KD tx	uPA surface inh
CCOc1ccc(Nc2nnc(SCc3nc4ccccc4c(=O)[nH]3)s2)cc1	18µM	0	18µM	0	0	0
Cc1ccccc1-c1noc(-c2ccc(NCc3ccco3)c([N+](=O)[O-])c2)n1	0	-	?	-	-	-
COc1ccccc1CNC(=O)CSc1cc(=O)n(C)c2ccccc12	?	0	?	0	0	0
CN1CCN(c2ccc(S(=O)(=O)N3CCOCC3)cc2NC(=O)COc2ccc(F)cc2Cl)CC1	?	0	25.9µM	0	0	0
CCOc1cc(/C=N\NC(=O)Cc2ccccc2)ccc1OCC(=O)Nc1ccc(C)c(C)c1	21µM	0	13µM	0	0	0
C=CC[n+]1ccc(/C=C2\C=Cc3cc(C)ccc3N2CC)c2ccccc21	0.21µM	5.8µM	0.29µM	-66	4.1µM	2.5µM
O=c1c2cc(F)ccc2sn1-c1ccccc1Cl	2.3µM	?	2.6µM	-105	?	-
C=CCOC(=O)C1=C(C)NC(=O)NC1c1cc2c(cc1Br)OCO2 (configuration not stated)	0	0	0	0	0	0
CCC1COCCS(=O)(=O)N1Cc1cccc(C(F)(F)F)c1 (configuration not stated)	?	0	?	0	0	0
CCCSc1nc(=O)c2c(n1C)NC(=O)CC2c1cccc(F)c1F (configuration not stated)	0	-	0	-	-	-
O=S(=O)(NNc1ncc(C(F)(F)F)cc1Cl)c1ccccc1	?	?	16.4µM	?	?	0
C[C@H]1CN([C@@H](C)CO)C(=O)c2cccc(NC(=O)Nc3ccc(C(F)(F)F)cc3)c2O[C@@H]1CN(C)S(=O)(=O)c1ccc(Cl)cc1	8.2µM	?	7.31µM	?	25.9µM	0
CCCCc1cc(=O)oc2cc(OCC(=O)NCCN3CCOCC3)c(Cl)cc12	18µM	0	13µM	0	0	0
COc1ccc2c3c(n(C(=O)OC(C)(C)C)c2c1)C1CC=C(COC(C)=O)CN1CC3 (configuration not stated)	16µM	0	16µM	0	0	-
CCCCCOc1ccc(Br)cc1CSC(=N)N	2.3µM	?	5.2µM	-97	?	?
CCCn1ncc(CN2CCN(Cc3ccsc3)C(CCO)C2)c1C (configuration not stated)	0	0	0	0	0	0
O=C(NC(=S)Nc1cc(Cl)ccc1N1CCOCC1)c1ccc(-c2cccc(Cl)c2)o1	0	0	0	0	0	-
CCN(c1cccc2ccccc12)S(=O)(=O)c1ccc(Cl)nc1	?	0	?	-75	0	0
Brc1ccccc1-n1nnc(-c2cnc3ccccc3c2)n1	18.4µM	0	?	0	0	0
Cc1sc(NC(=O)CN2CCCC2)nc1-c1ccc2c(c1)CCN2C(=O)c1ccc(F)cc1	18µM	0	?	0	?	0
O=C(NCc1nnc2n1CCN(C(=O)/C=C/c1ccccc1)CC2)c1cccc(F)c1	0	-	0	-	-	-
Cc1cccc2nc(-c3ccco3)c(Nc3ccc4c(c3)OCCO4)n12	?	0	?	0	0	0
CCN1C(=O)[C@H]2[C@@H](c3ccc(-c4cc(C(C)=O)cs4)cc3)N3CCCC[C@@]3(C(=O)OC)[C@H]2C1=O	18.4µM	0	?	0	0	0
CCOc1ccc2oc(=O)cc(CN3CCN(Cc4ccccc4)CC3)c2c1	23.1µM	?	?	0	0	0
CN1C=CC(=C[N+](=O)[O-])N(C)C1=O	0	0	0	0	0	-
SMILES	DT40 TDP1 no CPT	HT1080NT lethal	TDP1 cell CPT	IL1B secr inh	HT1080 IDH1KD tx	uPA surface inh
CN(CC(=O)Nc1cc(S(=O)(=O)N2CCCC2)ccc1Cl)Cc1cccs1	16µM	0	?	0	0	?
COC(=O)[C@@]12C[C@@H](CC(=O)N3CCC(c4ccccc4)CC3)C(=O)N(Cc3ccco3)C1=CCC(C)(C)C2	?	0	?	0	0	-
Cc1ccc2c(C)c(C(=O)N(Cc3ccc(F)cc3)C3CCS(=O)(=O)C3)oc2c1 (configuration not stated)	?	0	?	?	0	0
CCC1=C(OC(=O)N(CC)CC)N2C(=O)OC(=NCCc3c[nH]c4ccccc34)[C@]2(Cc2ccccc2)[C@H]2C1=CC[C@H]1C(=O)N(CC(=O)OC)C(=O)[C@H]12	?	0	?	?	0	?
Cc1ccccc1N1CCN(C2CCCN(C(=O)c3noc4c3CCCC4)C2)CC1 (configuration not stated)	8.2µM	0	9.2µM	0	0	0
O=C(Nc1ccc(F)cc1)C(c1ccnc2ccccc12)N1CCN(CC(=O)N2CCCC2)CC1 (configuration not stated)	0	0	0	0	0	-
Cc1nn(-c2ccccc2)c(N2CCCC2)c1/C=N/NC(=S)Nc1ccccc1F	?	?	13µM	0	?	0
Cc1cccc(C)c1-n1nnnc1C1(C)CCC(=O)N1Cc1cccc(C(F)(F)F)c1 (configuration not stated)	23µM	0	23µM	0	0	-
CCCCCCCC/C=C\CCCCCCCC(=O)OC[C@@H](O)[C@H]1OC[C@H](O)[C@H]1O	0	-	0	-	-	-
CN1C(=O)c2ccccc2Sc2ccc(NC(=O)N3CCCC3)cc21	?	0	?	0	0	0
COc1cccc(OC2(C)CCN(Cc3ccc(-c4ccccn4)cc3)C2)c1 (configuration not stated)	?	0	21µM	0	0	-
CCCCCCCCCCCCC/C=C\[C@@H](O)[C@H](CO)NC(C)=O	?	-	0	-	-	-
CC(=O)Nc1nc(-c2ccc3c(c2)CCN3C(=O)C2CC2)c(C)s1	1.3µM	0	1.5µM	0	?	0
COc1cc(=O)n2c(c1C(=O)NC(C)c1ccco1)CCN(C(=O)c1ccc3c(c1)OCCO3)CC2 (configuration not stated)	0	-	0	-	-	-
O=C(CN1CC(=O)Nc2ccccc21)NCCc1ccc(Cl)cc1Cl	0	0	0	-101.9	0	0
CC1CCCC(NC(=O)C2CCCN2S(=O)(=O)c2cccc3nsnc23)C1C (configuration not stated)	15µM	0	?	0	0	0
CCOCCCNC(=O)C1CCCN(c2ncnc3onc(C)c23)C1 (configuration not stated)	21µM	-	16µM	-	-	-
Cc1ccc2oc(C(=O)N(Cc3ccccc3F)C3CCS(=O)(=O)C3)c(C)c2c1 (configuration not stated)	23.1µM	-	?	-	-	-
O=[N+]([O-])c1ccc(CN2CC(N3CCC(Cc4ccccc4)CC3)CS2(=O)=O)cc1 (configuration not stated)	16.4µM	0	16.4µM	0	0	-
CCOc1ccc(CCNC(=O)CSc2cc(=O)n(CC)c3ccccc23)cc1OCC	?	0	?	0	0	0
COc1cc(C=C2C(=O)c3ccccc3C2=O)cc(OC)c1OC	0	0	?	0	0	0
Cc1ccc(OCCNC(=O)c2ccccc2SCC(=O)N2CCCC2)cc1	?	0	?	0	0	0

Assay outcomes: PubChem, National Center for Advancing Translational Sciences (NCATS)
